Results: PubChem BioAssay AID1347142 (National Center for Advancing Translational Sciences (NCATS), 2019)
Results filed as inconclusive are left out. Activity calls are given as the source filed them. Calls come from the whole dose curve; as a rule, active = well fitted inhibition curve with a large enough effect; inconclusive = small, poorly fitted or top-dose-only effect; inactive = no such curve, though single readings can be large or run the other way.

target: N-terminal Xaa-Pro-Lys N-methyltransferase 1 (Homo sapiens) (UniProt Q9BV86); assay: qHTS Assay for Inhibitors of N-terminal methyltransferase 1 (NTMT1): ThioGlo3 Assay Confirmatory Screen, Round 1.; settings: NTMT1 SAHH-coupled ThioGlo3 fluorescence, 30 min; series mostly up to 56.8 µM
Text: Assay Submitter (PI): Rong Huang Ph.D, Purdue University, West Lafayette, IN 47907 The N-terminal methytransferase 1 is the first methyltransferase that methylates protein alpha-N-amines and plays an important role in regulating cell mitosis, chromatin interactions and DNA repair. It is observed to be over-expressed in various cancer patient tissues like malignant melanoma and colorectal cancer tissues. Knockdown of NTMT1 in cancer cells causes cell mitotic defects and enhances sensitivity to DNA damaging chemotherapeutics. […] These critical cellular processes in which NTMT1 is implicated, coupled with emerging links to cellular dysfunction, strengthen the inference that NTMT1 is a compelling novel anticancer target. Progress have been made in understanding the molecular properties of NTMT1 and the biological consequences of protein alpha-N-terminal methylation, but there are no specific small molecule probes available for NTMT1 to fully characterize its MTase activity. To address this unmet need, a panel of assay is created and established to enable quantitative high-throughput screening (qHTS) for novel, potent, and selective small molecule NTMT1 inhibitors. Two orthogonal qHTS that use different reagents (ThioGlo vs. MTaseGlo) are developed for primary robotic screening against the NCATS chemical library of more than 400,000 small molecules. Identified inhibitors are reacquired, validated, and further characterized. […] Early Translation Branch (ETB) National Center for Advancing Translational Sciences (NCATS) National Institute of Health (NIH)
Materials: NTMT1 enzyme, substrate SPKRIA, control peptide RCC1-6 is provided by the Huang laboratory. ThioGlo3 Assay: In brief, 125nM NTMT1 enzyme was dispensed into a 1536-well assay plate with Aurora Discovery BioRAPTR Flying Reagent Dispenser (FRD, Beckton-Dickenson). Compounds (at various concentration) or 1uM RCC1-6 (SPKRIA) control were transferred to the assay plate using the Kalypsys 1536-pintool apparatus. After 1 min of room temperature incubation, 1uL of substrate (100uM SAM, 10uM SAHH, 15uM ThioGlo3) was added to the wells bringing the final assay volume to 4uL. Initial (background) fluorescence readout (EX: 340nm, EM: 450nm) was then detected using the PerkinElmer ViewLux microplate imager and a final fluorescence readout was taken after 30 min of room temperature incubation. The data was normalized to the background fluorescence.
Note: nearly all actives have a fitted effect of over 80% in size.
Potency is the fitted concentration of half-maximal effect.

Chain of N-terminal Xaa-Pro-Lys N-methyltransferase 1 (Homo sapiens) (Q9BV86 whole entry, looked up): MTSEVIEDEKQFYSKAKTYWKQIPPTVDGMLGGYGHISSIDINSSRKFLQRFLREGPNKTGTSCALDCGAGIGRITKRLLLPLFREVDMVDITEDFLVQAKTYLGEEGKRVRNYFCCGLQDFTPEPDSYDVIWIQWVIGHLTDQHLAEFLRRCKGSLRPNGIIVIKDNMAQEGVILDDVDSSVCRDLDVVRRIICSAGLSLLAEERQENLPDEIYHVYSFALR

Compound | Potency
COc1cc2c(NC3CCN(C)CC3)nc(N3CCN(C)CC3)nc2cc1OCCCN(C)C | 24.1 µM (active)
COc1cc2c(NC3CCN(C)CC3)nc(N3CCCN(C)CC3)nc2cc1OCCOCCN(C)C | 24.1 µM (active)
NC[C@H]1O[C@@H](n2cnc3c(N)ncnc32)[C@H](O)[C@@H]1O | inactive
CO[C@@H]1[C@@H]2OP(=O)(O)OC[C@H]2O[C@H]1n1c(Sc2ccc(Cl)cc2)nc2c(N)ncnc21 | inactive
COc1cc2c(NC3CCN(C(C)C)CC3)nc(N3CCCN(C(C)C)CC3)nc2cc1OCCOCCN(C)C | 24.1 µM (active)
COc1cc2c(NC3CCN(C(C)C)CC3)nc(N3CCCCC3)nc2cc1OCCOCCN(C)C | 27.1 µM (active)
COc1cc2c(NC3CCN(C(C)C)CC3)nc(N3CCCN(C4CCCCC4)CC3)nc2cc1OCCCN1CCCC1 | 24.1 µM (active)
Nc1ncnc2c1ncn2C1C[C@H](O)[C@@H](CO)O1 (stereo not given in full) | inactive
CSc1ncnc2c1ncn2C1OC(CO)C(O)C1O (stereo not given) | inactive
CNc1nc2c(N)ncnc2n1[C@@H]1O[C@@H]2COP(=O)(O)O[C@H]2[C@H]1O | inactive
COc1cc2c(NC3CCN(CC4CCCCC4)CC3)nc(N3CCCN(C(C)C)CC3)nc2cc1OCCCN1CCCCC1 | 24.1 µM (active)
C[S+](CCC(N)C(=O)O)CC1O[C@@H](n2cnc3c(N)ncnc32)C(O)C1O (stereo not given in full) | inactive
COc1cc2c(NC3CCN(C)CC3)nc(N3CCCN(C)CC3)nc2cc1OCCN(C)CCN(C)C | 27.1 µM (active)
CC(C)N(CCCNC(=O)Nc1ccc(C(C)(C)C)cc1)C[C@H]1O[C@@H](n2cc(Br)c3c(N)ncnc32)[C@H](O)[C@@H]1O | inactive
CNC(=O)[C@H]1O[C@H](n2cnc3c(NCc4cccc(I)c4)ncnc32)[C@@H](O)[C@@H]1O | inactive
CCNC(=O)[C@H]1O[C@H](n2cnc3c(N)nc(NCCc4ccc(CCC(=O)O)cc4)nc32)[C@@H](O)[C@@H]1O | inactive
COc1cc2c(NC3CCN(C)CC3)nc(N3CCCN(C)CC3)nc2cc1OCCCN1CCOCC1 | 24.1 µM (active)
COc1cc2c(NC3CCN(C(C)C)CC3)nc(N3CCC(F)(F)CC3)nc2cc1OCCCN1CCCCC1 | 6.81 µM (active)
OC[C@H]1O[C@H](n2cnc3c(NC4CCCC4)nc(Cl)nc32)[C@@H](O)[C@@H]1O | inactive
C=C1OC(CO)(n2cnc3c(N)ncnc32)C(O)C1O (stereo not given) | inactive

Compound | Potency
CNc1ncnc2c1ncn2[C@H]1C[C@H](O)[C@@H](CO)O1 | inactive
COc1cc2c(NC3CCN(C)CC3)nc(N3CCCCC3)nc2cc1OCCOCCN(C)C | 24.1 µM (active)
COc1cc2c(NC3CCN(C)CC3)nc(N3CCCN(C)CC3)nc2cc1OCCCN1CCCC1 | 27.1 µM (active)
COc1cc2c(NC3CCN(C)CC3)nc(N3CCCN(C)CC3)nc2cc1OCCN(C)C | 21.5 µM (active)
COc1cc2c(NC3CCN(C(C)C)CC3)nc(N3CCCN(C)CC3)nc2cc1OCCCN1CCCCC1 | 24.1 µM (active)
Nc1ncnc2c1ncn2[C@@H]1O[C@H](C[C@@H](N)CC[C@H](N)C(=O)O)[C@@H](O)[C@H]1O | inactive
COc1cc2c(NC3CCN(CC4CCCCC4)CC3)nc(N3CCCCCC3)nc2cc1OCCCN1CCCCC1 | 24.1 µM (active)
Nc1ncnc2c1ncn2[C@@H]1O[C@@H](CO)[C@H](O)[C@H]1O | inactive
CNC(=O)[C@H]1O[C@@H](n2cnc3c(NCc4ccc(N)cc4)ncnc32)[C@H](O)[C@@H]1O | inactive
COc1cc2c(NC3CCN(C(C)C)CC3)nc(N3CCC(F)(F)CC3)nc2cc1OCCCN1CCCC1 | 24.1 µM (active)
CCCC(=O)Nc1ncnc2c1ncn2[C@@H]1O[C@@H]2COP(=O)(O)O[C@H]2[C@H]1OC(=O)CCC | inactive
COc1cc2c(NC3CCN(C)CC3)nc(N3CCCN(C)CC3)nc2cc1OCCOCCN1CCCC1 | 27.1 µM (active)
COc1cc2c(NC3CCN(C)CC3)nc(N3CCCN(C)CC3)nc2cc1OCC1CCNCC1 | 24.1 µM (active)
COc1cc2c(NC3CCN(C(C)C)CC3)nc(N3CCCN(C(C)C)CC3)nc2cc1OCCCN1CCCC1 | 27.1 µM (active)
CNc1ncnc2c1ncn2[C@@H]1O[C@H](COP(=O)(O)O)[C@@H](O)[C@H]1O | inactive
Nc1nc(Cl)nc2c1ncn2[C@@H]1O[C@H](CO)[C@H](O)[C@H]1O | inactive
Nc1ncnc2c1ncn2[C@H]1O[C@@H](CO)[C@@H](O)[C@H]1N | inactive
COc1cc2nc(N3CCN(C)CC3)nc(N3CCN(C(C)=O)CC3)c2cc1OC | 21.5 µM (active)
COc1cc2c(NC3CCN(C(C)C)CC3)nc(N3CCCN(C4CCCCC4)CC3)nc2cc1OCCCN1CCCCC1 | 24.1 µM (active)
COc1cc2c(NC3CCN(C(C)C)CC3)nc(N3CCCN(C)CC3)nc2cc1OCCCN1CCCC1 | 24.1 µM (active)
